Drawing on PubChem BioAssay (NCATS), this text covers activity change, negative = inhibition for 39 molecules.

Inconclusive results are not listed. Calls of active or inactive are those of the source. Calls follow the shape of the dose curve; as a rule, active = well fitted curve in either direction with a large enough effect (not every such curve was filed as active); inconclusive = small, poorly fitted or top-dose-only effect, or another doubt; inactive = flat fitted curve, though single readings scatter.
% is scaled to controls: 0 for no effect and ±100 for the full control effect.

A short description of one test: AP1 Signaling Pathway (AID 357). As to conditions: ME-180 (cervical carcinoma) AP-1-bla reporter, EGF-induced, beta-lactamase ratio, 5 h; at 17.2 µM (top of the series) unless noted. A digest of the protocol:
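AP-1-bla ME-180 cells with beta-lactamase reporter under AP-1 response element, stimulated with EC50 EGF; compounds titrated, 5 hours at 37 degrees Celsius. CCF4 read at 460/530 nm ratio; positive and negative modulators judged by AC50.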
As for `O=C1C2ON(c3ccccc3)C(c3cccnc3)C2C(=O)N1c1ccccc1` (stereo not drawn), the activity change, negative = inhibition was -5.35% (inactive).
Regarding `COc1ccc(-c2oc3ncn4nc(Cc5ccccc5)nc4c3c2-c2ccc(OC)cc2)cc1`, the activity change, negative = inhibition is -0.634% (inactive).
As to `O=C(O)c1cc2sccc2s1`, the activity change, negative = inhibition is -0.721% (inactive).
The same measure, in the same setting: then `Cc1cccc(N2C(=O)CC(N3CCN(Cc4ccc(Cl)cc4)CC3)C2=O)c1` (stereo not drawn), with 1.23% (inactive).
The same measure, in the same setting: to `COCCN(Cc1ccccc1)P(=O)(O)c1ccccc1OCC(=O)O` belongs -2.92% (inactive); to `S=c1[nH]nc(-c2ccco2)n1Cc1ccccc1`, 6.39% (inactive); to `CCOC(=O)c1c(C)n(C)c2ccc(OC)c(NC(=O)CN3CCCCC3)c12`, -11.4% (inactive).
As for `C=CCN1C(=O)CC(C(=O)NC)SC1=Nc1ccc(C(=O)OCC)cc1` (stereo not drawn), the activity change, negative = inhibition was -3.69% (inactive).
`CC(=O)Nc1ccc(OC(=O)CC2SC(=O)NC2=O)cc1` (stereo not drawn): the activity change, negative = inhibition was 6.63% (inactive).
`CCSc1nnc(N(CCC(=O)O)CCC(=O)O)s1`: the activity change, negative = inhibition is 2.21% (inactive).
The same measure, in the same setting: to `CCSc1nc(O)c(C2OC(=O)c3c2ccc(OC)c3OC)c(=O)n1-c1ccccc1` (stereo not drawn) belongs -10.9% (inactive); to `COc1ccc(C(O)C(CN2CCOCC2)c2ccccc2)cc1` (stereo not drawn), -1.55% (inactive); to `O=S(=O)(O)c1nc2ccccc2n1Cc1ccc(Cl)cc1Cl`, 18.6% (inactive).
In the case of `CCO/C(C)=N/n1c2nc3ccccc3nc2c2c(=O)n(CC(C)C)c(C)nc21`, the activity change, negative = inhibition was -19.8% (inactive).
Regarding `COc1cccc(C2/C(=C(\O)c3ccc4c(c3)OCCO4)C(=O)C(=O)N2CCCN(C)C)c1OC` (stereo not drawn), the activity change, negative = inhibition is 4.3% (inactive).
Take `CCC1CC2(C)NC(=O)c3c(sc4c3CC(C)(C)OC4)N2C1=O` (stereo not drawn): the activity change, negative = inhibition was -7.1% (inactive).
On the same count and under the same terms, to `CCOC(=O)/C(C#N)=C1/SC(CCO)C(=O)N1c1ccccc1` (stereo not drawn) belongs -6.66% (inactive); to `O=C(O)c1cnn2c(C(F)(F)F)cc(-c3ccco3)nc12`, 11% (inactive); to `COC(=O)c1c(-n2cnnn2)sc(C)c1C`, -20.5% (inactive).
As for `C=CCNc1nc(NCc2ccccc2)c(C#N)c2c1CN(C)CC2`, the activity change, negative = inhibition was 23.1% (inactive).
`Cc1nc2ccccc2cc1O`: the activity change, negative = inhibition was 13.6% (inactive).
For `Nc1nnnn1/N=C/c1cccc(Oc2ccccc2)c1`, the activity change, negative = inhibition was -4.47% (inactive).
As to `CCCCC(C(=O)O)C(C)CC(=O)Nc1cccc(C(=O)O)c1` (stereo not drawn), the activity change, negative = inhibition is 5.92% (inactive).
For the molecule `CCOC(=O)C1=C(C(C)=O)C(c2cccnc2)C(C#N)=C(N)O1` (stereo not drawn), the activity change, negative = inhibition was 29.3% (inactive).
Regarding `O=C(NCCOCCOCCNC(=O)c1cccnc1)c1cccnc1`, the activity change, negative = inhibition was -1.69% (inactive).
On the same count and under the same terms, to `CCOc1ccccc1N1CCN(c2nc3ccccc3nc2C(C#N)C(=O)OC)CC1` (stereo not drawn) belongs -24.3% (inactive).
In the case of `CCn1nc(NC(=O)c2cccnc2)c2cc3ccccc3nc21`, the activity change, negative = inhibition is -12.7% (inactive).
As for `Cc1[nH]nc2cn[nH]c12`, the activity change, negative = inhibition was -10.4% (inactive).
In the case of `Cc1cc(C)n(-c2c(F)c(F)c(CN3CCCCC3)c(F)c2F)n1`, the activity change, negative = inhibition is -3.48% (inactive).
With `CN(C)CCNC(=O)C12CC3(C)CC(C)(CC(C)(C3)C1)C2`, the activity change, negative = inhibition was 7.28% (inactive).
As for `CC(=O)Nc1cc2c(cc1Br)OCCO2`, the activity change, negative = inhibition was 0.764% (inactive).
On to `c1ccc(CSc2nnc(SCc3ccccn3)s2)nc1`, for which the activity change, negative = inhibition is -9.4% (inactive).
On the same count and under the same terms, to `Cc1ccc(C(=O)C2=C(O)C(=O)N(c3ncccn3)C2c2cccc(Cl)c2)o1` (stereo not drawn) belongs -1.15% (inactive); to `Cc1ccc(NC(=O)c2cc(N3CCOCC3)nc3ccccc23)cc1`, -15.5% (inactive); to `CC(=O)Oc1ccc2c(C)cc(=O)[nH]c2c1`, 8.38% (inactive).
Same read-out and setting: to `CCOC(=O)CCc1c(C)c(C#N)c2nc3ccccc3n2c1-n1ccnc1` belongs -6.27% (inactive); to `C=CCn1c(SCc2c(F)c(F)c(F)c(F)c2F)nc(O)cc1=O`, 4.5% (inactive); to `Cn1c(/C(C#N)=C/Nc2ccccn2)nc2ccccc21`, -8.79% (inactive).
Consider `Nc1ccc2oc3ncccc3c(=O)c2c1`, for which the activity change, negative = inhibition is 7.58% (inactive).

Another test can be described thus: NFAT Signaling Pathway (AID 444).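 Also: carbachol stimulus at about its EC50 of 1 µM final.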 As to conditions: Jurkat NFAT-bla M1, carbachol, beta-lactamase ratio, 5 h; at 17.2 µM (top of the series) unless noted. Put shortly:
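Read-out: CCF4 FRET ratio (460 nm/530 nm) after 1 h RT dye loading, used for %activity and AC50 from titration series. Cells: Jurkat NFAT-β-lactamase/M1 line, treated with compound plus 1 uM carbachol for 5 h, 37 °C.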
For the molecule `O=C1C2ON(c3ccccc3)C(c3cccnc3)C2C(=O)N1c1ccccc1` (stereo not drawn), the activity change, negative = inhibition was -5.72% (inactive).
With `COc1ccc(-c2oc3ncn4nc(Cc5ccccc5)nc4c3c2-c2ccc(OC)cc2)cc1`, the activity change, negative = inhibition is -13% (inactive).
Take `O=C(O)c1cc2sccc2s1`: the activity change, negative = inhibition is -6.24% (inactive).
On the same count and under the same terms, then `Cc1cccc(N2C(=O)CC(N3CCN(Cc4ccc(Cl)cc4)CC3)C2=O)c1` (stereo not drawn), with 6.12% (inactive); and `COCCN(Cc1ccccc1)P(=O)(O)c1ccccc1OCC(=O)O`, with -4.16% (inactive).
The same measure, in the same setting: then `S=c1[nH]nc(-c2ccco2)n1Cc1ccccc1`, with 3.89% (inactive); and `CCOC(=O)c1c(C)n(C)c2ccc(OC)c(NC(=O)CN3CCCCC3)c12`, with -1.27% (inactive).
On the same count and under the same terms, to `C=CCN1C(=O)CC(C(=O)NC)SC1=Nc1ccc(C(=O)OCC)cc1` (stereo not drawn) belongs 16.7% (inactive); to `CC(=O)Nc1ccc(OC(=O)CC2SC(=O)NC2=O)cc1` (stereo not drawn), 11.3% (inactive); to `CCSc1nnc(N(CCC(=O)O)CCC(=O)O)s1`, 5.3% (inactive).
With `CCSc1nc(O)c(C2OC(=O)c3c2ccc(OC)c3OC)c(=O)n1-c1ccccc1` (stereo not drawn), the activity change, negative = inhibition was 4% (inactive).
Same read-out and setting: then `COc1ccc(C(O)C(CN2CCOCC2)c2ccccc2)cc1` (stereo not drawn), with 7.08% (inactive).
Same read-out and setting: then `O=S(=O)(O)c1nc2ccccc2n1Cc1ccc(Cl)cc1Cl`, with 7.47% (inactive); and `CCO/C(C)=N/n1c2nc3ccccc3nc2c2c(=O)n(CC(C)C)c(C)nc21`, with 12.6% (inactive).
Take `COc1cccc(C2/C(=C(\O)c3ccc4c(c3)OCCO4)C(=O)C(=O)N2CCCN(C)C)c1OC` (stereo not drawn): the activity change, negative = inhibition was 5.21% (inactive).
As for `CCC1CC2(C)NC(=O)c3c(sc4c3CC(C)(C)OC4)N2C1=O` (stereo not drawn), the activity change, negative = inhibition was -20.5% (inactive).
Take `CCOC(=O)/C(C#N)=C1/SC(CCO)C(=O)N1c1ccccc1` (stereo not drawn): the activity change, negative = inhibition is 2.53% (inactive).
For `O=C(O)c1cnn2c(C(F)(F)F)cc(-c3ccco3)nc12`, the activity change, negative = inhibition is 1.41% (inactive).
Take `COC(=O)c1c(-n2cnnn2)sc(C)c1C`: the activity change, negative = inhibition was 2.79% (inactive).
In the case of `C=CCNc1nc(NCc2ccccc2)c(C#N)c2c1CN(C)CC2`, the activity change, negative = inhibition was 5.41% (inactive).
Same read-out and setting: then `Cc1nc2ccccc2cc1O`, with 7.71% (inactive).
Consider `Nc1nnnn1/N=C/c1cccc(Oc2ccccc2)c1`, for which the activity change, negative = inhibition is -18.6% (inactive).
With `CCCCC(C(=O)O)C(C)CC(=O)Nc1cccc(C(=O)O)c1` (stereo not drawn), the activity change, negative = inhibition is -0.782% (inactive).
For `CCOC(=O)C1=C(C(C)=O)C(c2cccnc2)C(C#N)=C(N)O1` (stereo not drawn), the activity change, negative = inhibition is -19% (inactive).
Take `O=C(NCCOCCOCCNC(=O)c1cccnc1)c1cccnc1`: the activity change, negative = inhibition was -1.99% (inactive).
For `CCOc1ccccc1N1CCN(c2nc3ccccc3nc2C(C#N)C(=O)OC)CC1` (stereo not drawn), the activity change, negative = inhibition was -106% (active).
Still for that read-out and setting: then `CCn1nc(NC(=O)c2cccnc2)c2cc3ccccc3nc21`, with 9.22% (inactive); and `Cc1[nH]nc2cn[nH]c12`, with 6.17% (inactive).
Take `Cc1cc(C)n(-c2c(F)c(F)c(CN3CCCCC3)c(F)c2F)n1`: the activity change, negative = inhibition was -27.9% (inactive).
Consider `CN(C)CCNC(=O)C12CC3(C)CC(C)(CC(C)(C3)C1)C2`, for which the activity change, negative = inhibition was -25.2% (inactive).
As for `CC(=O)Nc1cc2c(cc1Br)OCCO2`, the activity change, negative = inhibition is -0.709% (inactive).
As for `c1ccc(CSc2nnc(SCc3ccccn3)s2)nc1`, the activity change, negative = inhibition is 3.91% (inactive).
In the case of `Cc1ccc(C(=O)C2=C(O)C(=O)N(c3ncccn3)C2c2cccc(Cl)c2)o1` (stereo not drawn), the activity change, negative = inhibition is 24.9% (inactive).
For `Cc1ccc(NC(=O)c2cc(N3CCOCC3)nc3ccccc23)cc1`, the activity change, negative = inhibition is 19.3% (inactive).
Same read-out and setting: then `CC(=O)Oc1ccc2c(C)cc(=O)[nH]c2c1`, with -13.4% (inactive).
Same read-out and setting: then `CCOC(=O)CCc1c(C)c(C#N)c2nc3ccccc3n2c1-n1ccnc1`, with 10% (inactive); and `C=CCn1c(SCc2c(F)c(F)c(F)c(F)c2F)nc(O)cc1=O`, with 25.9% (inactive).
The same measure, in the same setting: to `Cn1c(/C(C#N)=C/Nc2ccccn2)nc2ccccc21` belongs -5.83% (inactive); to `Nc1ccc2oc3ncccc3c(=O)c2c1`, 10.7% (inactive).
